Among the data in PubChem BioAssay are z-score and composite z-score values, retold here.

Molecules are shown by their SMILES. The source made the active and inactive calls.

A short description of assay [1]: compound effects on differentiated 3T3-L1 adipocyte viability – cell-based, 3T3-L1 adipocytes, calcein-AM fluorescence, 48 h, basal, profiling panel (AID 1163). Particulars: 3T3-L1 adipocytes viability, higher = more signal.
The nature of assay [2]: compound effects on hepatocellular carcinoma cell viability – HepG2, calcein-AM fluorescence, 48 h, basal, profiling panel (AID 1164). The note with it: higher = more signal.
The nature of assay [3]: compound effects on multiple myeloma cell viability – MM1S, calcein-AM fluorescence, 48 h, basal, profiling panel (AID 1165).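 Note: viability of MM1S multiple myeloma cells under basal unstimulated conditions.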 The note with it: higher = more signal.
A short description of assay [4]: calcein-AM signal in unstimulated myeloma cells – cell-based, calcein-AM fluorescence, 48 h, PK04 Diversity Set, profiling panel (AID 1166).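 Note: cells grown under basal conditions without added stimulus.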 Particulars: RPMI8226 myeloma viability, higher = more signal.
Assay [5] is described as follows: JC-1 mitochondrial signal, unstimulated HepG2 cells – cell-based, JC-1 fluorescence, 24 h, 100 nL compound, profiling panel (AID 1167). Particulars: HepG2 mitochondrial potential, higher = more signal.
Assay [6] in a line: JC-1 mitochondrial signal, unstimulated adipocytes – cell-based, JC-1 fluorescence, 3T3-L1 adipocytes, 24 h, 100 nL compound, profiling panel (AID 1168). Particulars: JC-1 mitochondrial fluorescence, higher = more signal, called active from +8 up or from −8 down.
Assay [7] in a line: JC-1 mitochondrial signal, unstimulated myeloma cells – cell-based, JC-1 fluorescence, RPMI8226, 24 h, 100 nL compound, profiling panel (AID 1169). Particulars: JC-1 mitochondrial potential fluorescence, higher = more signal.
A short description of assay [8]: JC-1 mitochondrial signal, unstimulated MM1S myeloma – cell-based, JC-1 fluorescence, 24 h, 100 nL compound, profiling panel (AID 1170). Particulars: MM1S mitochondrial potential, higher = more signal.
Assay [9] in a line: resazurin metabolic signal in A549 cells – cell-based, resazurin fluorescence, 24 h, PK04 Diversity Set, profiling panel (AID 1171). The note with it: A549 viability, higher = more signal, called active from +8 up or from −8 down.
A short description of assay [10]: resazurin metabolic signal in HepG2 cells – cell-based, resazurin fluorescence, 24 h, PK04 Diversity Set, profiling panel (AID 1172). Particulars: HepG2 viability, higher = more signal.
Assay [11] can be described thus: budding yeast growth changes without added modifier – OD600, strain BY4716, 24 h, basal condition, primary screen (AID 1173). The note with it: S. cerevisiae BY4716 growth, OD600, 24 h; higher = more signal, called active from +8 up or from −8 down.
A short description of assay [12]: viability profiling in MM1S myeloma cells – cell-based, resazurin fluorescence, basal, 24 h, PK04 Diversity Set, profiling panel (AID 1174). Particulars: higher = more signal, called active from +8 up or from −8 down. (In general: Resazurin is reduced to fluorescent resorufin, in cell work by metabolically active cells.)
For assay [13], the target named is Dihydroorotate dehydrogenase (quinone), mitochondrial (Plasmodium falciparum (isolate 3D7)) (UniProt Q08210). In words: inhibition of P. falciparum DHODH – biochemical, C-terminal His tag, absorbance 600 nm, primary screen (AID 1175).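 Note: recombinant parasite enzyme with a five histidine tag at its C terminus.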 Particulars: PfDHODH enzyme, DCIP absorbance 600 nm; higher = more signal, called active from +8 up or from −8 down.
The nature of assay [14]: growth modulation of vineyard yeast isolate – strain RM11-1a, OD600, basal, 24 h, primary screen (AID 1177).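 Note: cultures grown under basal conditions with no added stressor.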 The note with it: S. cerevisiae RM11-1a growth, OD600, 24 h; higher = more signal, called active from +8 up or from −8 down.
Assay [15] can be described thus: growth of efflux-deficient E. coli DRC39 – strain DRC39, OD650, 24 h, E. coli filamentation inducers, primary screen (AID 1178).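 Note: growth measured as culture turbidity by optical density at 650 nm.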 The note with it: E. coli DRC39 acrAB, higher = more signal, called active from +8 up or from −8 down.
A short description of assay [16]: growth of efflux-deficient E. coli DRC39 – strain DRC39, OD650, 48 h, E. coli filamentation inducers, primary screen (AID 1179).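 Note: screen aims at cell division blockers that make cells filament.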 The note with it: E. coli DRC39 delta-acrAB growth, higher = more signal, called active from +8 up or from −8 down.
Assay [17] is described as follows: viability profiling in RPMI8226 myeloma cells – cell-based, resazurin fluorescence, basal, 24 h, PK04 Diversity Set, profiling panel (AID 1180).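 Note: RPMI8826 multiple myeloma cell line at 5000 cells per well.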 The note with it: higher = more signal.
Assay [18] has as its target E3 ubiquitin-protein ligase XIAP (Homo sapiens) (UniProt P98170). In words: small molecules binding XIAP protein – biophysical, small-molecule microarray, fluorescence 635 nm, primary screen (AID 1181).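 Note: score merges 667 nm emission and signal to noise over triplicate slides.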 Particulars: higher = more signal.
In assay [19] the test system is XIP peptide (Xip251-270) binding. In words: XIP fragment 251-270 binding compounds – biochemical, small-molecule microarray, fluorescence 635/667 nm, 0.1 µg/mL protein, primary screen (AID 1182). Particulars: fluorescent protein binding, 635 nm, higher = more signal, called active from +8 up or from −8 down.
The next assay has as its system XIP peptide (Xip251-270). In words: compounds binding XIP fragment 251-270 – biochemical, small-molecule microarray, fluorescence 635/667 nm, 0.5 µg/mL protein, primary screen (AID 1183). The note with it: fluorescence 635 nm, higher = more signal.

Chain of Dihydroorotate dehydrogenase (quinone), mitochondrial (Plasmodium falciparum (isolate 3D7)) (Q08210 whole entry, looked up): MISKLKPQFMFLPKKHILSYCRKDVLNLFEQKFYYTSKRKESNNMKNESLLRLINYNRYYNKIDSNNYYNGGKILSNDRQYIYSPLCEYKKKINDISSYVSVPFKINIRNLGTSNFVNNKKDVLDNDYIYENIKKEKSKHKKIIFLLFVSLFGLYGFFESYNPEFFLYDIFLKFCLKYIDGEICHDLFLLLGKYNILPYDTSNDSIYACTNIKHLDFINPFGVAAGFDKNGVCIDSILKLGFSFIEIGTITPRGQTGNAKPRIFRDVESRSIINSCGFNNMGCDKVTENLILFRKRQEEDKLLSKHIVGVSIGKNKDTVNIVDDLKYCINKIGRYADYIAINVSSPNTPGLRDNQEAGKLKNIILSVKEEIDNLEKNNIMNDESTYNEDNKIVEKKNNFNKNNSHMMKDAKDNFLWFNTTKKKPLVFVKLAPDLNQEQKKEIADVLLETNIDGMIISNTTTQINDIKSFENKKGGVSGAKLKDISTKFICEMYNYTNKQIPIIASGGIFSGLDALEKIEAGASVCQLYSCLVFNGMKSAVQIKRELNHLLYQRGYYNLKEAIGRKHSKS
Chain of E3 ubiquitin-protein ligase XIAP (Homo sapiens) (P98170 whole entry, looked up, the tested form may be a part): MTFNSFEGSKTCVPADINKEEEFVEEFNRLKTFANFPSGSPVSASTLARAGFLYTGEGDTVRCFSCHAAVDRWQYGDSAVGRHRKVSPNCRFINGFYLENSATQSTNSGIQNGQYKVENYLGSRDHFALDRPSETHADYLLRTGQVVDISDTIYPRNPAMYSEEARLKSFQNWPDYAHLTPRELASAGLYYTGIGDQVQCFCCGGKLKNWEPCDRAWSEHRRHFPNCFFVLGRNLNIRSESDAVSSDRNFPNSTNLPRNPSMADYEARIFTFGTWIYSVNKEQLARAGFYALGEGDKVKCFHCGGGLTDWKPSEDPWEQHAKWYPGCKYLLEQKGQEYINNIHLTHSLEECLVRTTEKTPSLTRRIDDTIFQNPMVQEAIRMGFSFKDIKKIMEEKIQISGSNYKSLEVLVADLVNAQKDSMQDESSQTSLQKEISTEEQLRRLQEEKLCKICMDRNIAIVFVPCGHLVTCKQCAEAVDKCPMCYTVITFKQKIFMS

Turning to `COc1ccc(C(=O)Nc2cccc(CN3C(=O)[C@@]4(O[C@@H](CCO)[C@H]([Si](C)(C)c5ccc(OC)cc5)[C@H]4C)c4ccccc43)c2)cc1`, the z-score in assay [1] was -0.301; in assay [2], -4.74; in [3] it was -2.7; in assay [4], -4.46; in assay [5] it was -1.97; in assay [6], 2.77 (inactive). Also, the z-score was -0.972 in assay [7]; -2.36 in assay [8]; -5.62 (inactive) in [9]; -6.42 in assay [10]; -3.58 (inactive) in assay [11]; -9.06 (active) in assay [12]. Besides, the z-score was 2.06 (inactive) in [14], 2.75 (inactive) in assay [15], 1.55 (inactive) in [16] and -6.22 in assay [17]. The composite z-score in [13] is -0.873 (inactive); in [18], 0.0049; in assay [19], 0.11 (inactive); in the assay with XIP peptide (Xip251-270), 0.115.

For `CCOC(=O)C[C@H]1[C@H](OC(=O)c2ccc(C(=O)c3ccccc3)cc2)[C@@H](NC(=O)Cc2ccc(OC)cc2)c2cc(OCCCO)ccc2N1C(=O)Cc1ccc(OC)cc1`, the z-score in [1] was 0.234; in assay [2], 0.398; in assay [3], 0.856; in [4], -0.481; in [5], 2.05; in assay [6], 0.755 (inactive). Besides, the z-score in assay [7] was -0.131; in assay [8] it was 0.356; in assay [9], 1.54 (inactive); in assay [10] it was 0.964; in assay [11], -1.99 (inactive); in [12] it was 0.0905 (inactive). In addition, the z-score in assay [14] was -1.05 (inactive); in assay [15], 1.74 (inactive); in [16], 1.06 (inactive); in assay [17], 0.678. For the same compound, the composite z-score in assay [13] was 0.735 (inactive); in assay [18] it was 0.0871; in assay [19], 0.608 (inactive); in the assay on XIP peptide (Xip251-270), 0.0768.

Take `C[C@@H](OCc1ccccc1)C1NC(=O)[C@@]23C(=O)N[C@@H](Cc4ccccc4)C2[C@H](C)[C@@]2(C)O[C@H]2C3/C=C/C/C=C\CNC(=O)[C@@H]2CCCN2C1=O` (stereo not given in full): the z-score in [1] was 0.812; in assay [2], 0.11; in assay [3] it was -1.11; in assay [4], -0.722; in [5] it was 2.87; in assay [6] it was 0.566 (inactive). Also, the z-score in [7] was 0.0782; in [8], 1.19; in assay [9], 1.46 (inactive); in assay [10], 0.432; in assay [11], -1.9 (inactive); in assay [12] it was 0.556 (inactive). The z-score was -0.421 (inactive) in [14], 2.53 (inactive) in [15], 1.66 (inactive) in assay [16] and 0.685 in assay [17]. In addition, the composite z-score in assay [13] was -0.0867 (inactive); in assay [18], 0.176; in [19], 0.187 (inactive); in the assay with XIP peptide (Xip251-270), -1.05.

For the compound `C=CCNC(=O)[C@@H]1[C@H]2C(=O)O[C@H](c3ccccc3)[C@H](c3ccccc3)N2[C@H](c2ccc(O)cc2)[C@@]12C(=O)Nc1ccc(C#Cc3ccc(OC)cc3)cc12`, the z-score was 1.12 in assay [1]; -2.27 in assay [2]; -2.63 in assay [3]; -4.22 in assay [4]; -2.39 in [5]; 2.94 (inactive) in [6]. Besides, the z-score in [7] is -1.16; in assay [8], -0.975; in assay [9], -1.58 (inactive); in [10], -0.322; in [11] it was -0.267 (inactive); in assay [12] it was -1.64 (inactive). Besides, the z-score in [14] is -0.411 (inactive); in [15], -0.071 (inactive); in [16] it was 0.773 (inactive); in assay [17], -3.89. Moreover, the composite z-score was -1.35 (inactive) in [13], -0.0932 in assay [18], 0.507 (inactive) in assay [19] and 0.543 in the assay with XIP peptide (Xip251-270).

In the case of `COCCOC(=O)N1C(=O)[C@@]2(c3cc(C#CC4(O)CCCCCC4)ccc31)[C@H](C(=O)NC[C@H](O)c1ccccc1)[C@H]1C(=O)O[C@H](c3ccccc3)[C@H](c3ccccc3)N1[C@@H]2c1ccccc1OCCO`, the z-score in assay [1] was 1.76; in assay [2], -1.41; in assay [3], -3.26; in [4], -3.76; in assay [5] it was -1.3; in assay [6] it was 0.951 (inactive). Besides, the z-score in assay [7] is -0.939; in [8], -1.75; in assay [9], -0.0869 (inactive); in assay [10] it was -0.0252; in [11], 1.26 (inactive); in assay [12] it was -1.35 (inactive). Moreover, the z-score in assay [14] was 3.05 (inactive); in assay [15], 0.634 (inactive); in [16], 1.05 (inactive); in assay [17], -1.93. Also, the composite z-score is 0.811 (inactive) in [13], -0.105 in [18], 0.551 (inactive) in assay [19] and 0.751 in the assay with XIP peptide (Xip251-270).

As for `CCOC(=O)C[C@H]1[C@H](OC(=O)Cc2ccc3c(c2)OCO3)[C@@H](NC(=O)c2ccc3ccccc3c2)c2cc(OCCCO)ccc2N1C(=O)c1ccc2ccccc2n1`, the z-score in assay [1] is 0.898; in assay [2], 1.94; in [3] it was -0.144; in [4] it was 0.934; in [5] it was 2.77; in assay [6], 3.13 (inactive). Besides, the z-score is 0.319 in [7]; 1.64 in [8]; 1.09 (inactive) in [9]; 1.36 in assay [10]; -1.73 (inactive) in assay [11]; -0.0816 (inactive) in assay [12]. The z-score in assay [14] was -4.07 (inactive); in assay [15] it was 1.23 (inactive); in [16], 0.0331 (inactive); in [17] it was -0.375. The composite z-score in [13] is 0.623 (inactive); in [18] it was 0.128; in assay [19], 0.467 (inactive); with XIP peptide (Xip251-270) it was -0.275.

For the compound `O=C1N(CCS(=O)(=O)c2ccccc2)Cc2ccccc2[C@@H]2OC(c3ccc(OCCCO)cc3)=N[C@]12Cc1ccccc1`, the z-score in [1] is 2.11; in [2], 0.288; in assay [3], -0.0623; in assay [4], -0.222; in [5], 0.194; in [6], 0.401 (inactive). Further, the z-score was -1.11 in assay [7]; -0.693 in [8]; -0.77 (inactive) in [9]; 0.309 in [10]; 1.72 (inactive) in assay [11]; -0.739 (inactive) in assay [12]. Besides, the z-score in [14] was 4.1 (inactive); in assay [15], 2.25 (inactive); in assay [16] it was 1.05 (inactive); in assay [17], -0.384. Further, the composite z-score in assay [13] is 0.913 (inactive); in assay [18], -0.121; in [19], 1.73 (inactive); with XIP peptide (Xip251-270) it was 0.927.

For `COC(=O)C1=CC(c2ccc(CO)cc2)=CC(C2CC2)N(C)C=C1C(=O)OC` (stereo not given), the z-score in assay [1] was 1.31; in [2], 0.295; in assay [3], 1.07; in assay [4], -0.503; in [5] it was 1.47; in [6], 0.935 (inactive). In addition, the z-score in [7] was 0.515; in assay [8], 1.12; in [9], 0.419 (inactive); in assay [10], 0.578; in assay [11], -2.82 (inactive); in [12], 0.833 (inactive). Besides, the z-score was -3.29 (inactive) in assay [14], 0.983 (inactive) in assay [15], 1.28 (inactive) in [16] and 0.842 in assay [17]. The composite z-score in [13] is -0.782 (inactive); in assay [18] it was -0.0388; in assay [19] it was 1.8 (inactive); in the assay with XIP peptide (Xip251-270), -0.407.
